# Bioassay records as filed in PubChem.
# Sampled rows, rich in hits. Any-hit rate of the full collection: about 4.6%.
# TRHR ag: agonists of human TRH receptor; TRHR cells, calcium flux fluo-8, FDSS agonist mode; P34981; hit rate 0.18% among 360,000; activation, % at 2 µM
# Target sequence (P34981 whole entry, looked up): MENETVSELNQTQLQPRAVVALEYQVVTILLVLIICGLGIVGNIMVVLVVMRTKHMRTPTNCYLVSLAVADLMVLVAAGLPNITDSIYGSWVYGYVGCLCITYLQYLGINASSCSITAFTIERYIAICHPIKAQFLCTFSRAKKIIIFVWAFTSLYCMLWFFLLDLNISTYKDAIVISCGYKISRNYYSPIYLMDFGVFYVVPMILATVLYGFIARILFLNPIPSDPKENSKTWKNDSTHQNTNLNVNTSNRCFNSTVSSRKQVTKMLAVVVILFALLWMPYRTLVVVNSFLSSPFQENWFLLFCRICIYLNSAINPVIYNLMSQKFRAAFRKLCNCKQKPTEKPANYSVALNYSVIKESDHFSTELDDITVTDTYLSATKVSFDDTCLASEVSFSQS
#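 Read-out: compound-evoked intracellular calcium rise in TRHR cells, fluo-8 dye, kinetic FDSS fluorescence at 1 s/cycle following a 10-cycle baseline. Cells cultured overnight before dye loading (30 min–1.5 h, RT).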
# D1 PAM: potentiators of human D1 dopamine receptor; potentiation, % at 10 µM; hit rate 0.036% among 360,000; HEK293 TREx D1 cells, calcium flux, dopamine EC20 potentiation; in the data active = potentiation above about 30%
# D1 antagonist: blocks dopamine activation of the human D1 receptor; P21728; HEK293 TREx D1 cells, calcium flux, dopamine EC80; active compounds read low; activity change, negative = inhibition, % at 10 µM; hit rate 3.2% among 360,000; in the data active = activity change below about -30%
#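 Tetracycline-induced HEK293 Trex D1 cells, force-coupled to calcium, dye-loaded; compounds added and read 180 s, then EC80 dopamine added and calcium flux tracked kinetically another 180 s.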
# D1 agonist: agonists of human D1 dopamine receptor | HEK293 T-REx D1 cells, calcium flux, agonist mode | hit rate 1% among 360,000 | P21728 | activation, % at 2 µM
#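 Agonism was scored from calcium flux recorded over 180 s (1 read/s) after pintool compound addition, following a 10-cycle baseline. Cells were inducible force-coupled HEK293 TREx D1, plated overnight at 30 C and loaded with no-wash calcium dye.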
# TRHR PAM: TRH receptor (human) allosteric enhancement; P34981; TRHR cells, fluo-8 calcium fluorescence, EC20 TRH enhancement; enhancement, % at 2 µM; hit rate 0.66% among 360,000; in the data active = enhancement above about 30%
#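 TRHR-expressing cells loaded with fluo-8 calcium dye were read kinetically (ex 480/em 530) during compound addition, then stimulated with an EC20 of TRH (10 nM final). Enhancement of the Gq-mediated intracellular calcium response was scored.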
# Hits are given with their value; 0 = inactive; - = no result shown; ! = a repeat was not active. Cut-off read from the data, not from the text of the source, unless noted: active = activation above about 30%; inactive = the rest.
SMILES,TRHR ag,D1 PAM,D1 antagonist,D1 agonist,TRHR PAM
CC(C)(C)C1CCc2oc3ccc(NS(=O)(=O)c4cc(Cl)ccc4Cl)cc3c2C1 (stereo unspecified),0,0,0,0,0
COc1cc(/C=N/N2CCOCC2)ccc1OC(=O)c1ccco1,0,0,0,0,0
CCOc1ccc(NC(=O)c2ccc(Br)o2)c([N+](=O)[O-])c1,0,0,-45,0,0
CCc1ccc(-n2nc3ccc(NC(=O)c4ccc(C#N)cc4F)cc3n2)cc1,0,0,0,0,0
Cc1ccc(S(=O)(=O)NCCc2nnc3ccc(SCc4ccccc4F)nn23)cc1,0,0,0,0,0
C=CCc1cccc2cc(-c3nc4ccc(C(=O)O)cc4[nH]3)c(=O)oc12,0,0,0,0,0
Cc1ccc(C(=O)N2CCN(c3ccc(N4CCOCC4)nn3)CC2)cc1,0,0,-32,0,0
CN(CC(=O)NCc1ccccc1)CC(=O)Nc1ccc(Cl)c(C(F)(F)F)c1,0,-,0,64,0
CCCc1cc(=O)[nH]c2nnc(SCC(=O)Nc3ccc(OC)cc3)n12,0,0,-,0,0
O=C(NCc1ccc2c(c1)CCN2C(=O)c1ccccc1)Nc1cccc(C(F)(F)F)c1,0,0,-43,0,0
COc1ccc(NC(=O)c2cc(=O)c3cc(C)cc(C)c3o2)cc1,0,0,0,0,0
COc1cc2c(cc1OC)C1O[C@](CCCCN3C(=O)c4ccccc4C3=O)(C2)OC2=C1C(=O)c1ccccc1C2=O,0,0,0,0,0
CS(=O)(=O)N1CCc2cc(S(=O)(=O)NCc3ccccc3Cl)ccc21,0,0,-101,0,0
CC1CCN(C(=O)c2cc(-c3ccc(Br)cc3)on2)CC1,0,0,0,0,0
Cc1ccccc1NC(=O)CN1C(=O)COc2ccc(Cl)cc21,0,0,-91.5,0,0
COc1cc(/C=C(/C#N)c2nc3ccccc3c(=O)[nH]2)ccc1O,0,0,0,34.3,0
CCOCCNC(=O)c1ccccc1C(=O)NCCOCC,0,0,0,0,0
COc1cc(CNCCSc2nnnn2C)ccc1OCc1ccccc1C,0,0,0,0,0
CCCN1C(=O)S/C(=C\c2ccc(N3CCOCC3)cc2C)C1=O,0,0,0,0,0
COc1ccc(S(=O)(=O)N(Cc2nc(-c3ccccc3)no2)C2CCCCC2)cc1,0,0,0,0,0
NS(=O)(=O)c1ccc(NC(=O)CSc2n[nH]c(=O)n2Cc2ccccc2)cc1,0,0,0,0,0
CC(=O)NC1CCCN(O)C(=O)/C=C(\C)CCOC(=O)C(NC(C)=O)CCCN(O)C(=O)/C=C(\C)CCOC(=O)C(NC(C)=O)CCCN(O)C(=O)/C=C(\C)CCOC1=O (stereo unspecified),0,0,0,0,36
Cc1ccc(C(=O)Nc2ccc(N3CCN(S(C)(=O)=O)CC3)cc2)cc1C,0,0,0,0,0
CCOC(=O)N1CCN(C(=O)c2oc3ccc(S(=O)(=O)N4CCOCC4)cc3c2C)CC1,0,0,0,0,34
CC1(c2ccc(OC(F)F)cc2)NC(=O)N(CC(=O)Nc2cccnc2Cl)C1=O (stereo unspecified),0,0,-62,73,0
SMILES,TRHR ag,D1 PAM,D1 antagonist,D1 agonist,TRHR PAM
COCCNc1c(-c2ccc(O)cc2)nc2ccc(Cl)cn12,0,0,-41,0,0
CCC(=O)NNc1nc2c(F)cc(F)cc2s1,0,0,-35.1,0,0
CC1(C)Cc2nc3sc4c(N(CCO)CCO)nnnc4c3cc2CO1,0,0,0,0,30
O=C(Nc1nc2ccccc2s1)c1ccc(S(=O)(=O)N2CCCC2)cc1,0,0,-45.7,0,0
Cn1cc(C=C2C(=O)CC(C)(C)CC2=O)c2ccccc21,0,0,0,0,0
COc1ccc(Cl)cc1C(=O)NCC(c1ccc(N(C)C)cc1)N1CCCC1 (stereo unspecified),0,0,0,34,0
Cc1ccc(C)c(NC(=O)c2ccc(CN3CC(=O)N4CCCCC4C3=O)cc2)c1 (stereo unspecified),0,0,0,0,0
CCC(=O)c1ccc(N2CCN(C(=O)c3ccccc3F)CC2)c(F)c1,0,0,0,38,0
COc1ccc(CN2CCc3c(c(=O)n4ncc(C(=O)N5CCN(c6ccccc6F)CC5)c4n3C)C2)cc1,0,0,0,0,0
O=c1[nH]c2cccnc2n1Cc1ccco1,0,0,-43,0,0
CCOc1cccc(C(=O)NC(=S)Nc2ccc(N3CCN(CC)CC3)cc2)c1,0,0,-44.4,0,0
